Assay results taken from PubChem BioAssay (NCATS).

target: Glucocorticoid receptor (Homo sapiens) (UniProt P04150); assay: GR-GFP Redistribution (AID 450); settings: U2OS GR-GFP nuclear translocation, laser cytometry, 2 h; series mostly up to 20.6 µM
Potency is the fitted concentration of half-maximal effect.

Chain of Glucocorticoid receptor (Homo sapiens) (P04150 whole entry, looked up): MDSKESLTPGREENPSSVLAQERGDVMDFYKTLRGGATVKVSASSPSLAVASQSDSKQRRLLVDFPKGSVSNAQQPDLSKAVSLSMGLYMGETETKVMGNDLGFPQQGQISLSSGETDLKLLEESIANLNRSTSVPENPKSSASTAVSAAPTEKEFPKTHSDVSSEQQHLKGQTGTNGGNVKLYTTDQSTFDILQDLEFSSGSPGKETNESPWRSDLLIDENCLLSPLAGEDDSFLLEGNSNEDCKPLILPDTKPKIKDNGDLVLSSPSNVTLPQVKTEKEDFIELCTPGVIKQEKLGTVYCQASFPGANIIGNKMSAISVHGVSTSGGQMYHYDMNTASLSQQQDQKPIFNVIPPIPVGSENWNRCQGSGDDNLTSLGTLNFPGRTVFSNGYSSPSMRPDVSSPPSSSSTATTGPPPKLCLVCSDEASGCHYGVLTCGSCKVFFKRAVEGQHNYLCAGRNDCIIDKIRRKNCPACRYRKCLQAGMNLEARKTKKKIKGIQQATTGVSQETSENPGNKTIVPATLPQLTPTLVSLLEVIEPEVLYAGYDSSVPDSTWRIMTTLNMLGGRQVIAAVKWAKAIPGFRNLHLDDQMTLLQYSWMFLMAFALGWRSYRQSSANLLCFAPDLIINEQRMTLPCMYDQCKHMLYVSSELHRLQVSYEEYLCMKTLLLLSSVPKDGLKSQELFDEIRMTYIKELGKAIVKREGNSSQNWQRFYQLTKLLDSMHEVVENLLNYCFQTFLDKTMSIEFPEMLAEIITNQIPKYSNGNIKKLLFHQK

Potency, inactive:
CCc1ccc(-c2cn3nc(C)c(C)nc3n2)cc1 > 20.6 µM
CCCSc1nnc(NC(=O)Nc2ccc(F)cc2)s1 > 20.6 µM
Cc1nc(N2CCN(C(=O)c3ccc(Cl)cc3)CC2)c(C#N)c2c1COC(C)(C)C2 > 20.6 µM
CCOC(=O)c1[nH]c2ccc(OC)cc2c1NC(=O)CCN1CCC(C)CC1 > 20.6 µM
COc1ccc(OC)c2c(N)c(C#N)c(C(F)(F)C(F)(F)F)nc12 > 20.6 µM
CCC(=O)Nc1c(C#N)c2nc3ccccc3nc2n1C1CCCCC1 > 20.6 µM
N=c1c(C(=O)NCc2ccccc2)cc2c(=O)n3ccccc3nc2n1Cc1ccco1 > 20.6 µM
CC(C)OCCCn1c(=N)c(C(N)=S)cc2c(=O)n3ccccc3nc21 > 20.6 µM
CNc1oc(-c2ccccc2Cl)nc1C#N > 20.6 µM
CCCCn1cnc2c(c1=O)c1nc3ccccc3nc1n2Cc1ccc2c(c1)OCO2 > 20.6 µM
Cc1c(/C(O)=C2\C(=O)C(=O)N(CCCN(C)C)C2c2ccccc2)cnn1-c1ccccc1 (stereo not given) > 20.6 µM
CCCN(CCC)c1nc2ccccc2nc1C(C#N)C(=O)OC(C)COC (stereo not given) > 20.6 µM
COc1nc(N(C)S(=O)(=O)c2ccc(C)cc2)nc(C)c1Cl > 20.6 µM
CCSc1nnc(NC(=O)NC(CC)(C(F)(F)F)C(F)(F)F)s1 > 20.6 µM
CCCCCNC(=O)c1c(N)n(/N=C/c2ccco2)c2nc3ccccc3nc12 > 20.6 µM
